The values that follow come from the supplement of paper PMC6555819.

Common to all, as to assay: PBM binding z-score (relative to random genomic background probes); higher = stronger binding; sequences stand for … in GC…GCGATTGACAGCGTAGAATGAAGG
Assay [1] deals with FXR:RXRa (NR concentration 270 nM, RXRa partner concentration 90 nM). An outline of the steps:
(§1)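 Each nuclear receptor dimer, without ligand, was incubated for 1 h on custom Agilent 4×180K protein-binding microarrays. Binding was detected with antibodies against each partner (one per run), and scanned fluorescence was regression-normalized. The binding z-scores are referenced to random human genomic background probes.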

The subject of assay [2] is LXRa:RXRa (NR concentration 270 nM, RXRa partner concentration 90 nM). An outline of the steps:
as §1

Assay [3] relates to LXRa homodimer (NR concentration 270 nM). The method, boiled down: as §1
Assay [4] has as its system LXRb:RXRa (NR concentration 270 nM, RXRa partner concentration 90 nM). The method, boiled down:
as §1

The test system of assay [5] is LXRb homodimer (NR concentration 270 nM). The method, boiled down:
as §1

The test system of assay [6] is PPARa:RXRa (NR concentration 270 nM, RXRa partner concentration 90 nM). An outline of the steps:
as §1

Assay [7] deals with PPARg:RXRa (NR concentration 180 nM, RXRa partner concentration 90 nM). The method, boiled down: as §1
The test system of assay [8] is PPARg:RXRa 270nM:90nM, anti-RXR (NR concentration 270 nM, RXRa partner concentration 90 nM). An outline of the steps: as §1
Assay [9] deals with PPARg:RXRa 30nM:10nM, anti-RXR (NR concentration 30 nM, RXRa partner concentration 10 nM). An outline of the steps: as §1
Assay [10] has as its system PPARg:RXRa 90nM:30nM, anti-RXR (NR concentration 90 nM, RXRa partner concentration 30 nM). An outline of the steps:
as §1

For ATACCAAGGTGATCGTGAGGTCCTTGATACTAAC, the PBM binding z-score in [1] was 0.569; in assay [2] it was -0.0765; in assay [3], -0.204; in assay [4] it was 0.177; in [5], -0.319; in assay [6], 0.562. Moreover, the PBM binding z-score in assay [7] is 0.44; in [8] it was 0.0314; in assay [9] it was -0.102; in assay [10], -0.134.

For TCTCGGAGGACACGAAAGGTCAGAGGTCGACATC, the PBM binding z-score in assay [1] was 3.84; in [2], 4.45; in [3], 3.58; in [4], 4.14; in assay [5] it was 0.107; in assay [6] it was 4.5. For the same sequence, the PBM binding z-score in assay [7] is 3.27; in assay [8], 4.29; in assay [9], 3.24; in [10] it was 3.74.

In the case of TTACCAAGGTGCGCTGAGGTCGTTGATCCAACTC, the PBM binding z-score in assay [1] was 0.911; in [2] it was 0.599; in [3], 0.0298; in [4], 0.588; in assay [5] it was -0.404; in [6], 0.971. Also, the PBM binding z-score in [7] was -0.397; in [8], -0.0544; in assay [9] it was -0.287; in assay [10] it was 0.0957.

Take TATACATGGTCAAAGGCCAGAGTACGAATGTCGA: the PBM binding z-score in assay [1] is 0.397; in assay [2], 0.672; in assay [3] it was 0.238; in [4] it was 0.37; in assay [5], 0.623; in assay [6] it was 1.64. The PBM binding z-score in [7] is 3.14; in assay [8] it was 4.34; in assay [9] it was 2.32; in assay [10] it was 4.31.

Regarding CCGACTGGGGCAAAGGTTACCAGACTCAGTACGA, the PBM binding z-score was 1.56 in assay [1]; 1.7 in assay [2]; -0.36 in [3]; 1.99 in [4]; -1.21 in [5]; 5.91 in [6]. Also, the PBM binding z-score in assay [7] was 10.5; in assay [8], 8.66; in assay [9] it was 8.75; in assay [10], 9.25.

Take AATACAGGGTCATCGTAGTCCAGAGTACGCACAG: the PBM binding z-score in [1] stood at 7.48; in assay [2] it was 6.18; in assay [3] it was 2.88; in [4] it was 4.83; in assay [5] it was 1.9; in [6], 6.32. Also, the PBM binding z-score in assay [7] was 7.13; in [8], 6.38; in [9], 2.86; in assay [10] it was 4.99.

Turning to GCGCGGAGGACAAGGTCAGAGCTTTGTCCGTAGA, the PBM binding z-score is 1.64 in assay [1]; 1.37 in assay [2]; -0.378 in assay [3]; 1.01 in assay [4]; -1.25 in assay [5]; 2.27 in assay [6]. The PBM binding z-score was 0.135 in assay [7], 1.16 in assay [8], -0.943 in assay [9] and 0.36 in assay [10].

Regarding CCGAGTAGGTTACGGGGCATTCAGGCAACGGTGA, the PBM binding z-score is 0.382 in [1]; 0.612 in [2]; -0.693 in assay [3]; 0.593 in assay [4]; -0.641 in assay [5]; 2.14 in [6]. Moreover, the PBM binding z-score in [7] is 2.87; in assay [8], 3.66; in [9], 1.1; in [10] it was 2.95.

In the case of AGAACGAGGGCACGCTGAGTTGATAGGAGAGTAG, the PBM binding z-score in assay [1] was 0.875; in [2], 0.502; in assay [3] it was -0.34; in assay [4], 0.213; in [5] it was -0.689; in [6] it was 2.07. For the same sequence, the PBM binding z-score in [7] is 2.14; in [8] it was 1.82; in [9], 0.367; in assay [10], 1.14.

For the sequence CCGAGTAGGTTATGGGGCTTTCAGGCAACGGTGA, the PBM binding z-score in assay [1] was 0.104; in assay [2], 0.374; in [3] it was -0.409; in assay [4] it was 0.503; in assay [5], -0.205; in assay [6] it was 1.34. Also, the PBM binding z-score in assay [7] came out at 1.69; in assay [8], 2.5; in assay [9], 0.331; in [10], 1.54.

Take TGTCGGAGGACACGAAAGGTCAGAGCTCGACATC: the PBM binding z-score in assay [1] was 3.25; in assay [2] it was 3.96; in assay [3] it was 2.69; in [4], 3.16; in assay [5], 0.015; in assay [6] it was 3.69. Also, the PBM binding z-score in assay [7] stood at 1.62; in assay [8], 2.54; in assay [9] it was 0.799; in assay [10] it was 1.53.

With CCTTACGGGTCACTCCAGGTTATAGCATCGGAGT, the PBM binding z-score turned out to be 4.9 in assay [1]; 7.65 in [2]; 1.97 in assay [3]; 5.36 in [4]; 0.226 in assay [5]; 4.64 in assay [6]. Moreover, the PBM binding z-score in [7] amounted to 3.53; in assay [8], 3.74; in [9] it was 1.18; in assay [10], 2.57.

Regarding ATATGTAGGTTATCGGGTCGTTCAGTTTGCGCAT, the PBM binding z-score was 1.16 in assay [1]; 1.68 in assay [2]; 0.76 in assay [3]; 1.73 in assay [4]; 0.781 in assay [5]; 3.79 in assay [6]. Further, the PBM binding z-score in assay [7] stood at 5; in [8], 4.95; in assay [9] it was 2.24; in assay [10], 4.25.
